The list is not random: actives were taken first. Their share in the collection is about 0.51%.
phage Ecoli inh = E. coli growth loss with phage present; inhibition, % at 11.9 µM; 360,000 tested, 0.26% active; AID 651602; growth absorbance; in the data active means inhibition above about 11%
E coli growth-1 = counter-screen for AddAB inhibitors: E. coli growth inhibition. AID 449728. inhibition, % at 11.9 µM. E. coli V3065 growth, OD600 absorbance, 18 h. 330,000 tested, 0.27% active;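 active means inhibition above the campaign's mean inhibition across all tested compounds plus 3 SD, cut at about 9.9% in these data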;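 further: uninfected addAB+ strain grown without phage in ampicillin broth; 0% = DMSO wells and 100% = ciprofloxacin 0.95 µg/ml wells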
Tat export inh = blocks Tat-dependent protein export in E. coli | 340,000 tested, 0.036% active | inhibition, % at 10 µM | E. coli MC4100 TorA-mCherry Tat export, fluorescence;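 active means mean replicate inhibition at least 50% and at least half of replicates individually reaching 50%; inconclusive means only one of the two criteria met; inactive means neither criterion met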;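 further: exported cargo escapes ClpAP degradation while cytoplasmic cargo is degraded and loses fluorescence; 0% = median of neutral control wells and 100% = median of NaSCN control wells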
AddAB inh = less growth of phage-infected E. coli with AddAB. E. coli expressing H. pylori AddAB, absorbance growth. inhibition, % at 11.9 µM. 330,000 tested, 0.29% active. AID 435030; in the data active means inhibition above about 12%;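 further: 0% = vehicle wells of infected cells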
E coli growth-2 = inhibitors of Escherichia coli growth | OD600, 23 h; stronger effect = lower value | OD600 absorbance (concentration not given with the values) | 330,000 tested, 0.21% active;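 active means OD600 absorbance below the run mean of sample wells minus 3.6 SD, in any replicate, cut at about 0.56 in these data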
AddAB conf = growth loss of T4-infected E. coli expressing H. pylori AddAB, confirmed; E. coli V3065 expressing H. pylori AddAB, T4 phage, OD; T4 phage with gene 2 nonsense mutations; shares compounds with AddAB inh; AID 488942; 880 tested, 64% active; inhibition, % at 11.9 µM;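 active means mean inhibition above a set limit taken from the earlier primary screen, cut at about 13% in these data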;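 further: higher means less bacterial growth since AddAB block lets phage replicate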
RecBCD counter = counter-screen: growth loss of RecBCD+ E. coli with mutant T4 phage; shares compounds with AddAB inh; E. coli V66 + mutant T4 phage, OD growth; inhibition, % at 11.9 µM; 880 tested, 73% active; AID 488955;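 active means mean inhibition above the mean of solvent-only control wells plus 3 SD, cut at about 4% in these data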;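 further: optical density read after an 18 h incubation at 37 °C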
Bact viability = counter-screen for AddAB inhibitors: inhibitors of bacterial viability; shares compounds with AddAB inh; absorbance (AddAB counterscreen); inhibition, % at 11.9 µM; 880 tested, 35% active; in the data active means inhibition above about 25%
RecBCD conf = confirmation: growth loss of phage-infected RecBCD+ E. coli (RecBCD inhibitor screen) | E. coli V66 + T4 2- phage, growth OD | inhibition, % at 11.9 µM | shares compounds with phage Ecoli inh | AID 651982 | 890 tested, 45% active;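 active means mean inhibition over triplicates exceeding the hit threshold derived in the original primary screen, cut at about 11% in these data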
Ecoli viability = counter-screen for RecBCD inhibitors: inhibitors of bacterial viability. shares compounds with phage Ecoli inh. E. coli viability, absorbance (OD) growth. inhibition, % at 11.9 µM. 890 tested, 29% active; in the data active means inhibition above about 20%;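 further: E. coli strain V66 grown with compound alone and no phage infection; 0% = bacteria with DMSO vehicle only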
AddAB counter = growth loss of phage-infected AddAB E. coli, RecBCD counter-screen; E. coli expressing H. pylori AddAB + T4 phage, OD growth; gene 2 mutant T4, recBCD-deleted host; shares compounds with phage Ecoli inh; 890 tested, 45% active; inhibition, % at 11.9 µM;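 active means mean inhibition above the solvent-only control wells' mean plus 3 SD, cut at about 22% in these data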;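 further: higher means less bacterial growth from phage killing when AddAB is blocked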
Active calls of the source: *; i = inactive; ? = inconclusive; . = not tested or not shown; ! = a repeat was not active.

SMILES | phage Ecoli inh | E coli growth-1 | Tat export inh | AddAB inh | E coli growth-2 | RecBCD conf | Ecoli viability | AddAB counter | others
O=C(O)CCC(=O)Nc1nnc(C(F)(F)F)s1 | 2 | -1 | 1 | 1 | 0.77 | . | . | .
O=C(O)/C=C/c1ccc([N+](=O)[O-])o1 | 18* | 73* | 14 | 46* | 0.4* | 20* | 19 | 101* | AddAB conf=101*;RecBCD counter=16*;Bact viability=77*
CCN1/C(=C/C(C)=C/c2sc3ccccc3[n+]2CC)Sc2ccccc21 | 14*! | 38* | i | 33* | 0.21* | 23* | 25* | 68* | AddAB conf=55*;RecBCD counter=20*;Bact viability=58*
COc1ccc(/C=C2\SC(=O)N(CC(=O)NNC(=O)c3ccccc3O)C2=O)cc1 | 15* | 10* | 0 | 17* | 0.71 | 2 | 3 | 1 | AddAB conf=11;RecBCD counter=10*;Bact viability=10
COc1ccccc1C(=O)ON=C1CCCc2c1ccc(OC)c2[N+](=O)[O-] | . | . | . | . | 0.66 | . | . | .
CCOc1cc(C=NNc2cc(C)nc(-n3nc(C)cc3C)n2)ccc1O | . | . | . | . | 0.66 | . | . | .
O=[N+]([O-])c1ccc(/C=[N+](\[O-])[C@@H]2CCCC[C@@H]2/[N+]([O-])=C/c2ccc([N+](=O)[O-])o2)o1 | 3 | 8 | -17 | 5 | 0.63 | . | . | .
CC1NC(=O)[C@@]2(C)C(c3ccccc3)C3COc4ccc(Cl)cc4C3N2C1=O (some centres undefined) | . | . | . | . | 0.7 | . | . | .
Cc1cn([C@H]2C[C@H](N=[N+]=[N-])[C@@H](CO)O2)c(=O)[nH]c1=O | 97* | 100* | 39 | 100* | . | 97* | 93* | 101* | AddAB conf=100*;RecBCD counter=71*;Bact viability=100*
COc1ccc2nc(NC(=O)CCNC(=O)c3ccco3)sc2c1 | 12* | 14* | -9 | 16* | 0.58 | 8 | 12 | 11 | AddAB conf=14*;RecBCD counter=12*;Bact viability=14
COc1ccc(C(=O)NC(=S)NNC(=O)c2ccccc2O)cc1 | 12* | 18* | -1 | 15* | 0.7 | 12* | 16 | 22* | AddAB conf=19*;RecBCD counter=23*;Bact viability=23
O=c1cnnc(N/N=C/c2ccccn2)[nH]1 | 42* | 41* | -23 | 53* | . | 37* | 47* | 47* | AddAB conf=38*;RecBCD counter=44*;Bact viability=34*
CCC(=O)NC(c1ccc(OC)cc1)c1cc(Cl)c2cccnc2c1O (centres undefined) | 21* | 23* | 0 | 26* | 0.65 | 13* | 17 | 21* | AddAB conf=21*;RecBCD counter=23*;Bact viability=18
COc1ccc(C=NNC(=O)c2cc[n+]([O-])cc2)cc1OC | . | . | . | . | 0.71 | . | . | .
c1cnc2c(c1)ccc1cccnc12 | 12* | 12*! | -1 | 12*! | 0.33* | 10 | 10 | 6 | AddAB conf=13*;RecBCD counter=20*;Bact viability=7
CC(=O)Nc1ccc(C=NNC(=O)CCN2CCN(c3ccccc3)CC2)cc1 | . | . | . | . | 0.67 | . | . | .
CCC(=O)NC(c1cccs1)c1ccc2cccnc2c1O (centres undefined) | 19* | 20* | -1 | 21* | 0.64 | 7 | 12 | 19 | AddAB conf=10;RecBCD counter=17*;Bact viability=6
O=C(NN=Cc1cccc2nccnc12)c1ccccc1O | . | . | . | . | 0.67 | . | . | .
Cc1ccc(C)n1-c1nnc(N2CCC(C(=O)N3CCN(C)CC3)CC2)s1 | 3 | -3 | -5 | 4 | 0.75 | . | . | .
O=C(Cn1cnc2ccccc21)Nc1ccc(SC(F)F)cc1 | 17* | 13* | -29 | 15* | 0.55 | 6 | 9 | 11 | AddAB conf=7;RecBCD counter=13*;Bact viability=10
O=C(COC(=O)C=Cc1cccs1)Nc1cccc(S(=O)(=O)N2CCCC2)c1 | . | . | . | . | 0.67 | . | . | .
CC(=NNC(=O)CN(c1ccccc1)S(=O)(=O)c1ccccc1[N+](=O)[O-])C(C)(C)C | . | . | . | . | 0.65 | . | . | .
CC(C(=O)NCC1CC1)C1C[C@]1(C)C(NC(=O)OCc1ccccc1)c1ccccc1 (some centres undefined) | . | . | . | . | 0.69 | . | . | .
CN1CCCCCC1=Nc1ccc([N+](=O)[O-])cc1 | 4 | 1 | -3 | 3 | 0.67 | . | . | .
Cc1onc(-c2c(Cl)cccc2Cl)c1C(=O)N/N=C(\N)COc1ccc(Cl)cc1 | 18* | 16* | 6 | 14* | . | 8 | 10 | 32* | AddAB conf=17*;RecBCD counter=19*;Bact viability=18
SMILES | phage Ecoli inh | E coli growth-1 | Tat export inh | AddAB inh | E coli growth-2 | RecBCD conf | Ecoli viability | AddAB counter | others
CN1CCc2c(sc(NC(=O)c3ccc([N+](=O)[O-])o3)c2C(N)=O)C1 | 80* | 99* | 56* | 99* | . | 69* | 89* | 103* | AddAB conf=102*;RecBCD counter=82*;Bact viability=102*
CCOC(=O)c1ccc(-c2ccc(C3Nc4ccccc4C(=O)N3O)o2)cc1 (centres undefined) | 24* | 22* | 1 | 21* | 0.64 | 16* | 18 | 14 | AddAB conf=20*;RecBCD counter=21*;Bact viability=18
CN(C)c1ccc(O)c2c1CC1CC3C(N(C)C)C(=O)C(C(N)=O)=C(O)[C@@]3(O)C(=O)C1=C2O (some centres undefined) | 99* | 101* | 150* | 99* | 0.069* | 103* | 105* | 104* | AddAB conf=98*;RecBCD counter=99*;Bact viability=100*
CC12CCC(C(=O)Nc3ccccc3Br)(CC1=NO)C2(C)C (centres undefined) | . | . | . | . | 0.67 | . | . | .
CCn1cc(C(=O)O)c(=O)c2cc(F)c(N3CCN(C(=S)NC(=O)c4ccc(Br)cc4)CC3)cc21 | 99* | 98* | 44 | 99* | . | 102* | 102* | 103* | AddAB conf=99*;RecBCD counter=99*;Bact viability=100*
Cc1cccc(C2C3C(=O)N(Cc4ccccc4)C(=O)C3[C@]3(C)C(=O)N(c4ccc(C(F)(F)F)cc4)C(=O)N23)c1 (some centres undefined) | . | . | . | . | 0.73 | . | . | .
Oc1ccc(Cc2ccccc2)c2cccnc12 | 15* | . | . | . | 0.64 | 6 | 11 | 17
CCn1cc(C(=O)O)c(=O)c2cc(F)c(N3CCN(C(=S)NC(=O)c4cccc(C)c4)CC3)cc21 | 93* | 98* | 28 | 97* | 0.071* | 103* | 103* | 104* | AddAB conf=100*;RecBCD counter=100*;Bact viability=99*
CCCCC(=O)NC(c1ccc(N(C)C)cc1)c1ccc2cccnc2c1O (centres undefined) | 23* | 35* | 20 | 25* | . | 13* | 15 | 14 | AddAB conf=30*;RecBCD counter=23*;Bact viability=21
O=C1c2cccc3c([N+](=O)[O-])ccc(c23)C(=O)N1c1ccccn1 | 3 | -2 | -12 | 1 | 0.67 | . | . | .
O=C(Cn1c(CO)nc2ccccc21)Nc1ccc2c(c1)OCCCO2 | 12* | 14* | -5 | 12* | 0.69 | 5 | 8 | 4 | AddAB conf=9;RecBCD counter=12*;Bact viability=10
C=CC1=C(C(=O)O)N2C(=O)[C@@H](NC(=O)/C(=N\O)c3csc(N)n3)[C@H]2SC1 (stereo in doubt) | 99* | 99* | -1 | 99* | . | 104* | 106* | 105* | AddAB conf=103*;RecBCD counter=101*;Bact viability=103*
Oc1cccc(C=NN(Cc2ccccc2)c2ccccc2)c1 | . | . | . | . | 0.66 | . | . | .
CC(=NNC(=O)c1ccco1)c1ccc(NC(=O)c2ccc(F)cc2)cc1 | . | . | . | . | 0.66 | . | . | .
COc1cc(CN2CCCCCC2)cc(OC)c1OC | 2 | 0 | 2 | 3 | 0.67 | . | . | .
COc1ccc(NC(=O)c2ccc([N+](=O)[O-])o2)cc1 | 19* | 80* | -12 | 58* | 0.47* | 15* | 18 | 100* | AddAB conf=100*;RecBCD counter=17*;Bact viability=46*
Cc1ccc(/C=N\NC(=O)c2ccc(Cn3cc(Br)c([N+](=O)[O-])n3)o2)o1 | 13* | 27* | 5 | 36* | . | 6 | 9 | 44* | AddAB conf=73*;RecBCD counter=9.4*;Bact viability=51*
Oc1c(Cl)cc(Cl)cc1C=NNC(=S)NC1CC2C=CC1C2 (centres undefined) | . | . | . | . | 0.7 | . | . | .

High-throughput results as filed in PubChem BioAssay.
